Source: PubChem BioAssay AID555 (SRMLSC, 2006)
Hit rate of the full screen: of about 65,000 compounds, about 320 (0.49%) were called active.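 The calls were made as follows: active = ranked among the strongest by inhibition in the single 10 µM screen, a fixed top-ranked set picked for dose follow-up; inactive = the rest, inconclusive results apart.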 Shown is part of a subset that was picked to be rich in actives.

Test system: mevalonate kinase [Streptococcus pneumoniae D39]
Assay: pneumococcal mevalonate kinase activity blockers – biochemical, PK/LDH-coupled NADH absorbance, primary screen (AID 555)
Details: purified MK, PK/LDH-coupled NADH absorbance 340 nm, at 10 µM, stronger effect = higher value
[1] = measured here: pilot screen replicates

Compound | inhibition | inhibition [1] [%]
CC(=NCC1CCCO1)c1c(O)n(-c2ccccc2)c(=O)[nH]c1=O (configuration not stated) | 4% (inactive) | –
CC(C)c1ccc(O)c(CN2CCN(c3ccccc3)CC2)c1 | 0% (inactive) | –
COc1ccccc1CN1CCN(C(=O)Cc2ccccc2)CC1 | 53% (active) | 0
COc1ccc(CN2CCN(c3ccccc3F)CC2)c(OC)c1 | 43% (active) | 1.5
CN1CCN(Cc2ccccc2C(F)(F)F)CC1 | 6% (inactive) | –
Fc1cccc(F)c1CN1CCN(Cc2c(F)cccc2F)CC1 | 2% (inactive) | –
COC(=O)COc1cc(C)cc2oc(=O)c3c(c12)CCCC3 | 6% (inactive) | –
CCC(=NCc1ccco1)c1c(O)n(Cc2ccccc2)c(=O)[nH]c1=O | 12% (inactive) | –
CCN1CCN(C(=O)Cc2coc3cc(C)cc(C)c23)CC1 | 5% (inactive) | –
CCOC(=O)c1c(-c2ccccc2)oc2ccc(OC(=O)N(C)C)cc12 | 0% (inactive) | –
